Consider seven compounds from PubChem BioAssay (NCATS).

Inconclusive results are not listed. The source made the active and inactive calls. Unless noted, calls come from the whole dose curve; as a rule, active = well fitted curve in either direction with a large enough effect (not every such curve was filed as active); inconclusive = small, poorly fitted or top-dose-only effect, or another doubt; inactive = flat fitted curve, though single readings scatter. Some results are limits rather than exact numbers.

Test [1] concerns the target Lysosomal acid glucosylceramidase (Homo sapiens) (UniProt P04062). The test can be described thus: Glucocerebrosidase-p2 (AID 348; in the data active = potency below about 10 µM; note: potency is the fitted concentration of half-maximal effect). As to conditions: purified GBA, blue fluorogenic substrate, 40 min. The gist of the method:
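Compounds titrated from 0.6 nM upwards against 0.2 nM enzyme in pH 5.9 citric acid/KH2PO4, taurocholate, tween-20; blue fluorogenic substrate 80 uM, 40 min room temperature, stopped and read Ex 365/Em 440 for AC50.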

A short description of test [2]: AP1 Signaling Pathway (AID 357). Note: % is set by controls: 0 for no effect and ±100 for the full control effect. As to conditions: ME-180 AP-1-bla reporter, EGF-induced, beta-lactamase ratio, 5 h; at 7.69 µM (top of the series) unless noted. The gist of the method: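 ME-180 cells with beta-lactamase reporter under AP-1 response element, stimulated with EC50 EGF; compounds tested in titration series, 5 h at 37 °C. CCF4 substrate added 2.5 h at room temperature; 460/530 nm emission ratio gave %activity and AC50.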

Test [3] deals with Cytochrome P450 1A2 (Homo sapiens) (UniProt P05177). In words: p450-cyp1a2 (AID 410; calls by dose curve; note: potency is the fitted concentration of half-maximal effect;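 for activity change, negative = inhibition: -100% = full effect of reference inhibitor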). As to conditions: recombinant CYP1A2, luciferin-ME demethylation, luminescence; series mostly up to 57 µM. The gist of the method:
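Human CYP1A2 (20nM) demethylated Luciferin-ME at its Km (100uM) in 100mM KPO4. After 10 min compound preincubation, NADPH regeneration ran the reaction 60 min at room temperature. Luciferin was read by luminescence, normalized to 57 uM furafylline.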

A short description of test [4]: NFAT Signaling Pathway (AID 444).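 Note: carbachol stimulus at about its EC50 of 1 µM final; % is set by controls: 0 for no effect and ±100 for the full control effect.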 The conditions noted are these: Jurkat NFAT-bla M1, carbachol, beta-lactamase ratio, 5 h; at 7.69 µM (top of the series) unless noted. The gist of the method:
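Jurkat cells with NFAT-driven β-lactamase reporter and co-expressed M1 receptor, stimulated with carbachol (final 1 uM, ~EC50), compound titration, 5 h at 37 °C. CCF4 loaded 1 h at RT; 460/530 nm ratio gave %activity and AC50.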

Test [5] can be described thus: Stat Signaling Pathway (AID 446).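 Note: ME-180 cervical cancer cells given 40 pM IL-6 alongside compound; SIE-controlled beta-lactamase reporter measured as 460/530 nm FRET emission ratio; % is set by controls: 0 for no effect and ±100 for the full control effect.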 The conditions noted are these: ME-180 SIE beta-lactamase reporter, IL-6 stimulated, 5 h; at 7.69 µM (top of the series) unless noted. The gist of the method:
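Screening format detects activators and inhibitors alike: ME-180 SIE-bla cells stimulated at 40 pM IL-6 for 5 hrs with compound, then dual-emission beta-lactamase read at 405 nm excitation.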

In test [6] the target is Glucocorticoid receptor (Homo sapiens) (UniProt P04150). In words: GR-EFC Redistribution (AID 451; calls by dose curve; note: potency is the fitted concentration of half-maximal effect). The conditions noted are these: CHO-K1 GR-EFC translocation, beta-gal luminescence, 2 h. In short, it runs like this: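 CHO-K1 cells expressing nuclear EA and GR-ED fragments of b-gal; compounds titrated up to 46 uM final, 2 h at 37 C. GR nuclear translocation read as complemented b-gal luminescence after 1 h RT detection.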
Glucocorticoid receptor (Homo sapiens), sequence (P04150 whole entry, looked up, the tested form may be a part): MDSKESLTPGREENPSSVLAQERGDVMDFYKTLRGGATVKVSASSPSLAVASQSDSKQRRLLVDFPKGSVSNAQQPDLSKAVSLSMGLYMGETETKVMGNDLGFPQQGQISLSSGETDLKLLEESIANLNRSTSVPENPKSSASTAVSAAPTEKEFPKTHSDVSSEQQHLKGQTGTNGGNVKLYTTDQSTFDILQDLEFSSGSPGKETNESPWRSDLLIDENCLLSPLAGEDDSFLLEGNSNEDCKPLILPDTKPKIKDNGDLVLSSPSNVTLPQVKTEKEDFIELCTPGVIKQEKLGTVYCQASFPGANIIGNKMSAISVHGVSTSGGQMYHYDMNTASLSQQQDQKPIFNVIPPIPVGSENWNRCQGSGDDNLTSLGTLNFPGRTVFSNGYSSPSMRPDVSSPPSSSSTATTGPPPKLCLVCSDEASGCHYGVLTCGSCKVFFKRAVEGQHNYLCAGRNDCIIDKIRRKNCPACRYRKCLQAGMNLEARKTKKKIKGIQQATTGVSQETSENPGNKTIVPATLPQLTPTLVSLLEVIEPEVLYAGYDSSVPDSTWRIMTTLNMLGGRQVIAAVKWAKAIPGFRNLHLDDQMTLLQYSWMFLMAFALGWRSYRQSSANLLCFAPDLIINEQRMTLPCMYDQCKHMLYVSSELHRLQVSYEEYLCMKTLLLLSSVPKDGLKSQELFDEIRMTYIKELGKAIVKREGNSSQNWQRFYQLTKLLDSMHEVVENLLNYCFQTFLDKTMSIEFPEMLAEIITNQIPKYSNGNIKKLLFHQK

The target in test [7] is Mitogen-activated protein kinase 10 (Mus musculus) (UniProt Q61831). The test can be described thus: JNK3 AlphaScreen Assay (AID 530).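 Note: kinase came from lysate of stimulated human HepG2 cells; signal reports phosphorylation of biotinylated GST-cJun 1-79 at Ser73 with 10 µM ATP; % is set by controls: 0 for no effect and ±100 for the full control effect.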 The conditions noted are these: JNK3 lysate, c-Jun phosphorylation; series mostly up to 57.1 µM. In short, it runs like this: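 qHTS format: compounds tested as titrations against IL-1beta/TNF-alpha-activated HepG2 lysate JNK3 with biotin-GST-cJun substrate and 10 uM ATP at room temperature. Loss of anti-phospho-cJun AlphaScreen signal indicates inhibition.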

For test [8], the target named is 3',5'-cyclic-AMP phosphodiesterase 4B (Homo sapiens) (UniProt Q07343). In words: qHTS Assay for Inhibitors of PDE-IV (AID 607; active = well fitted activation curve with a large enough effect in the main read-out, with a control signal flat, not every such curve was filed as active; note: % of control where 0% means no effect). As to conditions: HEK293 ACTOne CNG channel cells, membrane potential fluorescence; series mostly up to 22.9 µM. The gist of the method: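 The readout is membrane depolarisation from a cAMP-sensing CNG channel, detected with a potential dye at ex 535/em 590. Cells were HEK293-derived (endogenous PDE-IV) at 1000 cells/well, titrated up to 22.9 uM final.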
3',5'-cyclic-AMP phosphodiesterase 4B (Homo sapiens), sequence (Q07343 whole entry, looked up): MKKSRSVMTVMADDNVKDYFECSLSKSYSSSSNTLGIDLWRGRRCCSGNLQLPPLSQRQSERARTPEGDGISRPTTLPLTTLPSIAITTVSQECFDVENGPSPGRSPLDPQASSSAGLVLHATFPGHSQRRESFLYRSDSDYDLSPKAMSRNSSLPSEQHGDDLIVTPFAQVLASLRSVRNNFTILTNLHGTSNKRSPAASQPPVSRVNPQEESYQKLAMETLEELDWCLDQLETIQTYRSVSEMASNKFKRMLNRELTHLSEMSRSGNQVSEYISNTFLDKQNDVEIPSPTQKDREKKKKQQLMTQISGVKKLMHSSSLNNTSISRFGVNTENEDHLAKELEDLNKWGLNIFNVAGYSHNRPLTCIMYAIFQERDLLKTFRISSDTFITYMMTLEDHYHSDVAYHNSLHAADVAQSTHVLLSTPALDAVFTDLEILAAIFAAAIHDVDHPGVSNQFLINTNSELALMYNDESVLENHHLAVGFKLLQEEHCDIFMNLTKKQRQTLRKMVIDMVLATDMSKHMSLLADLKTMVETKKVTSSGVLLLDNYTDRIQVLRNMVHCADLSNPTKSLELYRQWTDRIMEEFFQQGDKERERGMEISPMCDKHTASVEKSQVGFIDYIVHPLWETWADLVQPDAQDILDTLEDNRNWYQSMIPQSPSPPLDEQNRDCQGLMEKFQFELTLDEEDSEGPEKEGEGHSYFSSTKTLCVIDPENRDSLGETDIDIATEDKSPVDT

Test [9] is described as follows: qHTS Assay for Lipid Storage Modulators (AID 1519; calls by dose curve). The conditions noted are these: Drosophila S3 cells, BODIPY lipid droplet/cell ratio, laser cytometry, cells loaded with oleic acid; for activity change, negative = inhibition: at 57.5 µM (top of the series). The gist of the method:
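Cells seeded at 5,000 per well were treated with compounds over a concentration series and loaded with oleic acid (400 uM, as added). Lipid droplet fluorescence (488 nm excitation, 500-530 nm channel) was read by laser-scanning cytometry and normalized to 20 uM Triacsin C.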

The nature of test [10]: Primary qHTS for small molecule stabilizers of the endoplasmic reticulum resident proteome: Secreted ER Calcium Modulated Protein (SERCaMP) assay (AID 1508630; active = well fitted inhibition curve with a large enough effect; note: % is set by controls: 0 for no effect and ±100 for the full control effect). The conditions noted are these: SH-SY5Y GLuc-SERCaMP (Gaussia luciferase released on ER calcium loss) secretion, thapsigargin, luminescence; series mostly up to 38.4 µM. The gist of the method: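 GLuc-SERCaMP-expressing SH-SY5Y cells, pretreated 16 h with compound, are challenged with thapsigargin to empty ER calcium stores; after 4 h, coelenterazine is added directly to the medium and luminescence is imaged.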

Where [11] appears, read: measured here: cell count channel max response.
Where [12] appears, read: measured here: lipid channel max response.

Lysosomal acid glucosylceramidase (Homo sapiens), sequence (P04062 whole entry, looked up): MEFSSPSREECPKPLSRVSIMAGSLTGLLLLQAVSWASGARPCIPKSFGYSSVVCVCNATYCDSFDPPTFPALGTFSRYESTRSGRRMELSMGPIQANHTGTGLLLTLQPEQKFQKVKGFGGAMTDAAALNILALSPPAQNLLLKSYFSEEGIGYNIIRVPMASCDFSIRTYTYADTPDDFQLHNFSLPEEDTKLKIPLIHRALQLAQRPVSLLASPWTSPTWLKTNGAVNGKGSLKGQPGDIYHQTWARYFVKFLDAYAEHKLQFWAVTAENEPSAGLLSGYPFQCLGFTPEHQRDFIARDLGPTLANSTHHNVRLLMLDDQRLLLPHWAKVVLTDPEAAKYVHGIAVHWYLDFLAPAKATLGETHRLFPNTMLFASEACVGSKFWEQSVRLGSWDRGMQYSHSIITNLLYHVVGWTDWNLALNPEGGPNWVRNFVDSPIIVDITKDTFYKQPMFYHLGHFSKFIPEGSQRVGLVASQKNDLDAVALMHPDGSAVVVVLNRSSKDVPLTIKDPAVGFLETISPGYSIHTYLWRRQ
Cytochrome P450 1A2 (Homo sapiens), sequence (P05177 whole entry, looked up): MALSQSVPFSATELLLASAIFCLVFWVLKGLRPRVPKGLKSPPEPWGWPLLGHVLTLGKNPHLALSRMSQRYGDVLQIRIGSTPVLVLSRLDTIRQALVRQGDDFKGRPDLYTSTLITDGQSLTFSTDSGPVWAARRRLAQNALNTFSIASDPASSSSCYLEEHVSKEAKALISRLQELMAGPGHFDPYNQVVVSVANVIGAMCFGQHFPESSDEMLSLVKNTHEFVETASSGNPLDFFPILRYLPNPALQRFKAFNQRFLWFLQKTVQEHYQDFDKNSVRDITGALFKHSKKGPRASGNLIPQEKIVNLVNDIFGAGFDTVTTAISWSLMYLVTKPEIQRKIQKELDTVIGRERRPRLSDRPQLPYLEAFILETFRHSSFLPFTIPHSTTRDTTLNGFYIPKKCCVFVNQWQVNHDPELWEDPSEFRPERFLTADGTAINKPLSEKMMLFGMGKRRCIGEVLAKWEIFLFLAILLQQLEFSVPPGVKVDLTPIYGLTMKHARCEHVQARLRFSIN

As to `Cc1noc(C)c1C(=O)N1CCC2(CCCN(C(=O)Nc3cccc(F)c3)C2)CC1`, the Potency in test [1] was > 11.4 µM (inactive); in [3], 15.8 µM (active); in test [6], > 46 µM (inactive). Moreover, the activity change, negative = inhibition in test [2] is -3.17% (inactive); in [4], -8.48% (inactive); in test [9], 5.45% (inactive). Besides, in test [5], the activity, negative = inhibition is -0.0561% (inactive). In test [7], the result was inactive. The Potency result in test [8] and in [10] was “inactive” in each case. The max response in [9] (setting [11]) was determined as 9.33%; in test [9] (setting [12]), 19.9%.

In the case of `COCC(=O)N1CCC[C@@]2(CCN(c3ncccn3)C2)C1`, the Potency in test [1] is > 11.4 µM (inactive); in test [6], > 46 µM (inactive). Also, the activity change, negative = inhibition in test [2] is -8.65% (inactive); in test [4], -4.08% (inactive); in test [9], -2.11% (inactive). For the same compound, the Potency result in [3], in test [8] and in test [10] was “inactive” throughout. For the same compound, the activity, negative = inhibition in [5] is -2.01% (inactive). Moreover, the compound was called inactive in test [7]. In addition, the values for the max response in [9] (setting [11]) and in test [9] (setting [12]) were 19.1% and 20.3%, respectively.

`CS(=O)(=O)N1CCC[C@@]2(CCN(C(=O)Nc3ccccc3)C2)C1`: the Potency in [1] is > 11.4 µM (inactive); in [6], > 46 µM (inactive). The activity change, negative = inhibition in test [2] is -1.88% (inactive); in test [4] it was 17.3% (inactive); in [9], 0.904% (inactive). Also, the Potency result in test [3], in test [8] and in test [10] was “inactive” in each case. Further, the activity, negative = inhibition in test [5] was -10.3% (inactive). Besides, the compound was classed as inactive in test [7]. Moreover, the values for the max response in test [9] (setting [11]) and in test [9] (setting [12]) were 16.4% and 17.6%, respectively.

Turning to `Cc1noc(C)c1C(=O)N1CCC2(CC1)CN(c1ncccn1)C2`, the Potency in test [1] was > 11.4 µM (inactive); in test [6], > 46 µM (inactive). Further, the activity change, negative = inhibition in test [2] is -8.73% (inactive); in [4], 13.3% (inactive); in test [9], 6.33% (inactive). The Potency entry in [3], in [8] and in [10] was “inactive” each time. The activity, negative = inhibition in test [5] is 2.57% (inactive). Moreover, the compound was classed as inactive in test [7]. Also, the values for the max response in test [9] (setting [11]) and in [9] (setting [12]) were 15.3% and 24.4%, respectively.

In the case of `CN1CCC2(CC1)CCN(C(=O)c1cc(C(F)(F)F)cc(C(F)(F)F)c1)CC2`, the Potency in test [1] was > 11.4 µM (inactive); in [6] it was > 46 µM (inactive). In addition, the activity change, negative = inhibition is -8.71% (inactive) in test [2], -5.98% (inactive) in test [4] and 1.93% (inactive) in test [9]. Also, the Potency entry in test [3], in test [8] and in [10] was “inactive” in each case. For the same compound, the activity, negative = inhibition in test [5] is -2.34% (inactive). For the same compound, the outcome in [7] was inactive. For the same compound, the max response was -7.21% in test [9] (setting [11]) and -4.06% in test [9] (setting [12]).

Regarding `CC(C)NC(=O)N1CC2(CCN(S(=O)(=O)c3ccccc3)CC2)C1`, the figures for the Potency in [1] and in test [6] were > 11.4 µM (inactive) and > 46 µM (inactive), respectively. Besides, the values for the activity change, negative = inhibition in [2], in test [4] and in test [9] were -9.04% (inactive), 21.2% (inactive) and -7.9% (inactive), respectively. In addition, the Potency entry in [3], in test [8] and in test [10] was “inactive” each time. Moreover, the activity, negative = inhibition in test [5] is -0.15% (inactive). Besides, in test [7], the outcome was inactive. Also, the max response was 3.88% in test [9] (setting [11]) and -2.51% in test [9] (setting [12]).

`CC(C)NC(=O)N1CC[C@@]2(CCCN(C(=O)c3cccn3C)C2)C1`: the Potency in [1] is > 11.4 µM (inactive); in [6], > 46 µM (inactive). Also, the activity change, negative = inhibition in test [2] is 12.3% (inactive); in test [4], -8.88% (inactive); in test [9] it was 3.5% (inactive). Moreover, the Potency result in [3], in [8] and in [10] was “inactive” throughout. For the same compound, in test [5], the activity, negative = inhibition was -1.46% (inactive). Further, in test [7], the call was inactive. In addition, the max response is -17.7% in test [9] (setting [11]) and -8.74% in [9] (setting [12]).
